This note sets out measurements from PMC4336329 (PLoS ONE, 2015).

Screen size: about 310,000 compounds; about 2,200 (0.71%) showed an effect of 50% or more. Effects have a minus sign here. Only a selection was taken, and strong results are over-represented in it overall.

human ether-à-go-go-related gene (hERG) potassium channel, sequence (Q12809 whole entry, looked up): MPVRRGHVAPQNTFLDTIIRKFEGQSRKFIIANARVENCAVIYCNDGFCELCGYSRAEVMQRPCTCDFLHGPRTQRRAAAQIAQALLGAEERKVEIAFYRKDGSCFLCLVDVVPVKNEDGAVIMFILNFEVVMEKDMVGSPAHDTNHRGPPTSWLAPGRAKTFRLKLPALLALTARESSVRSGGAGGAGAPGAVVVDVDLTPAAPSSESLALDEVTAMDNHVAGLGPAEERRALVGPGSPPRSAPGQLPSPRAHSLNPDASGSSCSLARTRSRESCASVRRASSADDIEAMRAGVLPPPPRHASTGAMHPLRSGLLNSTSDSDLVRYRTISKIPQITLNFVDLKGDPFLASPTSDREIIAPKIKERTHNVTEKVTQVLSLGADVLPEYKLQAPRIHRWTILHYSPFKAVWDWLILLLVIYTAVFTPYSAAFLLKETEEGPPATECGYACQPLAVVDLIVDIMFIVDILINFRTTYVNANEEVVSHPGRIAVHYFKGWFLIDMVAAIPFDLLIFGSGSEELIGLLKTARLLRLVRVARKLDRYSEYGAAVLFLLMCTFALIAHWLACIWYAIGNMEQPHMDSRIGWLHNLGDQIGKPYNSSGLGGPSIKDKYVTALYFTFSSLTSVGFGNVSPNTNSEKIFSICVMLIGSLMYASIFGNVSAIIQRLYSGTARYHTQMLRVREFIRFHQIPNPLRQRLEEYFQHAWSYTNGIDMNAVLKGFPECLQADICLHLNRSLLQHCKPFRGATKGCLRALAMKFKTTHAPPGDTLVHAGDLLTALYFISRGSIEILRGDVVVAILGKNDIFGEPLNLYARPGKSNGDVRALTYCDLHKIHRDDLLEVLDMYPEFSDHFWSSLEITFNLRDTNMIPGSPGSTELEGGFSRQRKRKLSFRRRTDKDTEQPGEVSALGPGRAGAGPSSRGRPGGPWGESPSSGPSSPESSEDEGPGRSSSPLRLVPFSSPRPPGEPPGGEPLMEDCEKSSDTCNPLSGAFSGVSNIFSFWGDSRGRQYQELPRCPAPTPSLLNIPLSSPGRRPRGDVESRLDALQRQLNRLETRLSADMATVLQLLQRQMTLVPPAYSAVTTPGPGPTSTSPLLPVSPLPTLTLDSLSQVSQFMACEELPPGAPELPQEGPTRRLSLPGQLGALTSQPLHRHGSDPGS

This test addresses human ether-à-go-go-related gene (hERG) potassium channel (human, UniProt Q12809). Description: primary screen, population patch clamp on CHO cells stably expressing hERG; higher = less effect of the substance.
`O=C(N/C(=C\c1cccs1)C(=O)N1CCOCC1)c1cccs1`: the “hERG current change (%, negative = inhibition) at 1uM” value worked out at 6.69%.
With `COc1ccc(CNC(=O)C2(CC3CC(c4ccccc4)=NO3)CCN(C(=O)OC(C)(C)C)CC2)cc1` (stereo not drawn), the “hERG current change (%, negative = inhibition) at 1uM” value is on record as 2.59%.
For the compound `Cc1csc(NC(=O)CSc2nnc(-c3ccoc3C)n2Cc2ccco2)n1`, the “hERG current change (%, negative = inhibition) at 1uM” value is listed as -78.4%.
As to `Cc1cc2oc(=O)cc(CN3CCN(Cc4ccc5c(c4)OCO5)CC3)c2cc1C`, the “hERG current change (%, negative = inhibition) at 1uM” value was found to be 0.724%.
`O=C(c1ccco1)N1CCN(C(=O)C2CCN(S(=O)(=O)c3cccs3)CC2)CC1`: the “hERG current change (%, negative = inhibition) at 1uM” value was -26.1%.
For `CC1CCC(C(C)C)C(OC(=O)COC(=O)c2cccn2C)C1` (stereo not drawn) the value was 17.6%.
On to `Nc1nccnc1C(=O)N/N=C/c1ccco1`, for which the “hERG current change (%, negative = inhibition) at 1uM” value is given as 13.2%.
Consider `COc1ccc(CCN2CC(C(=O)N(C)Cc3ccccc3OC)CCC2=O)cc1` (stereo not drawn), for which the “hERG current change (%, negative = inhibition) at 1uM” value is on record as 26.7%.
Take `Cc1ccc(CN2C(=O)CSC2c2ccc(F)cc2)cc1` (stereo not drawn): the “hERG current change (%, negative = inhibition) at 1uM” value amounted to 12.2%.
As for `O=C1CC(N2CCN(C/C=C/c3ccccc3)CC2)C(=O)N1Cc1cccs1` (stereo not drawn), the “hERG current change (%, negative = inhibition) at 1uM” value was -50.8%.
Then `O=C(Nc1cc(=O)[nH]c2ncnn12)c1ccc(Cl)cc1Cl`, with -2.66%; and `CN1C(=O)C2(C(C#N)=C(N)Oc3c2oc(CO)cc3=O)c2ccccc21` (stereo not drawn), with 12%.
For `Cc1ccc(NC2CCCN(C(=O)c3ccc(-n4ccnc4)cc3)C2)cc1C` (stereo not drawn) the value was -4.71%.
As to `CCOC(=O)C1(CCc2ccccc2)CCN(Cc2nccn2CC)CC1`, the “hERG current change (%, negative = inhibition) at 1uM” value came out at -47.2%.
On to `CCCCn1c(=N)n(CC(O)COc2ccccc2)c2ccccc21` (stereo not drawn), for which the “hERG current change (%, negative = inhibition) at 1uM” value is given as -68%.
On to `CCCNC(=O)C1CCN(c2cc(-c3ccccc3)nc3ncnn23)CC1`, for which the “hERG current change (%, negative = inhibition) at 1uM” value was -65.6%.
For the compound `CC(=O)c1c(N2CCN(c3ccccc3)CC2)nc(=S)n(-c2ccccc2)c1C`, the “hERG current change (%, negative = inhibition) at 1uM” value is recorded as 2.93%.
In the case of `COc1ccccc1CCNC(=O)c1ccc(OC)c(OC2CCN(C(C)C)CC2)c1`, the “hERG current change (%, negative = inhibition) at 1uM” value was -4.22%.
Consider `O=C(CN1CCN(Cc2ccccc2)CC1)Nc1ccc([N+](=O)[O-])cc1C(=O)Nc1ccccc1F`, for which the “hERG current change (%, negative = inhibition) at 1uM” value was -56.8%.
For `CNC(=O)/C(=C\C=C\c1ccccc1)NC(=O)c1ccc([N+](=O)[O-])cc1`, the “hERG current change (%, negative = inhibition) at 1uM” value is on record as -85%.
For `O=C(CN(C(=O)c1csnn1)c1ccc2c(c1)OCCO2)NCc1ccc(F)cc1`, the “hERG current change (%, negative = inhibition) at 1uM” value was found to be -1.13%.
For `Cn1c(=O)[nH]c(=O)c2c1nc(SCCN1CCOCC1)n2Cc1ccccc1`, the “hERG current change (%, negative = inhibition) at 1uM” value is given as -12%.
For `COc1ccccc1CNC(=O)C1CCCN(S(=O)(=O)c2cccc3cccnc23)C1` (stereo not drawn) the value was 0.692%; for `COc1ccc(-c2c[n+]3c4n2CCCCC4=C(c2ccccc2)C3)cc1.[Br-]`, -74.7%; for `Cc1ccc(C(=O)Nc2nc3ccccc3n2CCN2CCCC2)cc1`, -19.5%.
For `CCOc1ccc(/C=N/N2C(C)CCCC2C)cc1` (stereo not drawn), the “hERG current change (%, negative = inhibition) at 1uM” value was 12%.
Consider `Cc1csc(N(C)C(=O)CSc2nnc(COc3ccccc3C)o2)n1`, for which the “hERG current change (%, negative = inhibition) at 1uM” value is given as 6.62%.
For `O=C(NCc1ccccc1)/C(=C/c1ccc([N+](=O)[O-])cc1)NC(=O)c1ccco1` the value was -31%; for `CCn1c(/N=C/c2ccc(OC)cc2O)nc2ccccc21`, 14%; for `COc1cc(OC)c(C2=NOC(C(=O)N3CCN(C(=O)c4ccco4)CC3)C2)cc1Cl` (stereo not drawn), -12.8%.
In the case of `O=C(CSc1nc2ccccc2c(=O)n1Cc1ccco1)NCCN1C(=O)CSC1=O`, the “hERG current change (%, negative = inhibition) at 1uM” value was -56%.
For the compound `O=C(Nc1ccnn1C1CCN(C/C=C/c2ccc(F)cc2)CC1)C1CCCC1`, the “hERG current change (%, negative = inhibition) at 1uM” value is listed as -79.3%.
As for `CCOc1nc(C)cc(C)c1S(=O)(=O)c1ccc(Cl)cc1`, the “hERG current change (%, negative = inhibition) at 1uM” value was 9.36%.
Regarding `CC1CCN(CCCn2c(SCC(=O)NC3CCCC3)nc3ccccc3c2=O)CC1`, the “hERG current change (%, negative = inhibition) at 1uM” value is recorded as -64.8%.
For the compound `O=C(c1cc2c([nH]c1=O)CCCC2)N1CCc2c([nH]c3ccccc23)C1c1ccccc1F` (stereo not drawn), the “hERG current change (%, negative = inhibition) at 1uM” value is 7.44%.
`CCCCCn1c(N2CCN(Cc3ccccc3)CC2)nc2c1c(=O)[nH]c(=O)n2C`: the “hERG current change (%, negative = inhibition) at 1uM” value was -77%.
For `CCN1CCN(CCCNC(=O)CCc2nc(-c3ccc(OC)cc3)no2)CC1` the value was 6.54%.
For the compound `Cc1ccccc1C(=O)Nc1ccnn1C1CCN(Cc2ccncc2)CC1`, the “hERG current change (%, negative = inhibition) at 1uM” value is -3.47%.
Take `O=C(NCc1cccnc1)C12CC3CC(CC(Cl)(C3)C1)C2`: the “hERG current change (%, negative = inhibition) at 1uM” value is recorded as 19%.
Regarding `Cn1c(SCc2ccc(C#N)cc2)nnc1-c1ccncc1`, the “hERG current change (%, negative = inhibition) at 1uM” value is given as 6.61%.
With `CN(C)CCCN(C(=O)c1ccc(C(=O)c2ccccc2)cc1)c1nc2c(F)cccc2s1`, the “hERG current change (%, negative = inhibition) at 1uM” value came to -1.61%.
`CCn1cc(C(=O)NCCCOC)c(=O)c2cc(S(=O)(=O)N(C)C3CCCCC3)ccc21`: the “hERG current change (%, negative = inhibition) at 1uM” value was -2.67%.
With `CCn1c(=NC(=O)CSCC(=O)Nc2nccs2)sc2ccccc21`, the “hERG current change (%, negative = inhibition) at 1uM” value turned out to be 2.45%.
For `CCN(CC)C(=O)CSc1nc2c(sc(=S)n2Cc2ccco2)c(=O)n1-c1ccccc1` the value was 5.26%; for `O=C(CSc1nc2ccccc2c(=O)n1Cc1ccco1)N1CCCCCC1`, -82.8%.
Take `OCC1(Cc2ccccc2)CCCN(Cc2cn[nH]c2-c2ccccc2)C1` (stereo not drawn): the “hERG current change (%, negative = inhibition) at 1uM” value worked out at 6.96%.
For `O=C(NCCN1C(=O)C2C3C=CC(C3)C2C1=O)Nc1ccccn1` (stereo not drawn) the value was 5.7%; for `COc1cccc(NC(=O)C2CCCO2)c1` (stereo not drawn), 11.7%; for `CSc1ccccc1C(=O)C1CCCN(C(=O)CCc2cccnc2)C1` (stereo not drawn), 8.69%.
Consider `COc1ccccc1C(=O)Nc1ccnn1C1CCN(Cc2cnc(N(C)C)s2)CC1`, for which the “hERG current change (%, negative = inhibition) at 1uM” value is listed as -24.7%.
Consider `CCCCOc1ccc(CSC2=NCCN2)cc1[N+](=O)[O-].Cl`, for which the “hERG current change (%, negative = inhibition) at 1uM” value was determined as -22.3%.
As to `CC(C)OCCCn1c(SC(C)C(=O)NCC2CCCO2)nc2cc(Cl)ccc2c1=O` (stereo not drawn), the “hERG current change (%, negative = inhibition) at 1uM” value was 7.81%.
As for `COc1ccccc1C(=O)Nc1c(C(=O)N(CCN(C)C)Cc2ccco2)oc2ccccc12`, the “hERG current change (%, negative = inhibition) at 1uM” value was found to be -27.4%.
Then `CC(=O)c1c(C)[nH]c(C(=O)OCc2ccc(F)cc2Cl)c1C`, with 10.6%.
Then `O=C(O)C(=O)O.OCc1ccccc1OCCCN1CCC(Cc2ccccc2)CC1`, with -65.9%.
Then `CC(C)(C)c1ccc(/C=N/OCC(=O)NCc2ccc(F)cc2)cc1`, with 11.5%.
For the compound `COC(=O)c1ccc(Cn2nc(C)c([N+](=O)[O-])c2C)o1`, the “hERG current change (%, negative = inhibition) at 1uM” value is reported as 2.01%.
Turning to `COc1cc(NC(=O)CSc2nccc(C)n2)c(C(=O)O)cc1OC`, the “hERG current change (%, negative = inhibition) at 1uM” value came to -7.07%.
For `CN(C)C/C=C(\c1ccc(Br)cc1)c1cccnc1.Cl.O`, the “hERG current change (%, negative = inhibition) at 1uM” value is reported as -35.3%.
Take `COC(=O)c1ccccc1NC(=O)CN1CCCCCC1`: the “hERG current change (%, negative = inhibition) at 1uM” value is 16.5%.
In the case of `CCN(CC1CCCO1)C(=O)c1cc(COc2ccccc2SC)on1` (stereo not drawn), the “hERG current change (%, negative = inhibition) at 1uM” value was -58.9%.
Take `O=C(CCS(=O)(=O)Cc1ccccc1F)NCCc1ccc(Cl)cc1`: the “hERG current change (%, negative = inhibition) at 1uM” value is reported as 5.86%.
Consider `Fc1cccc(Cc2noc(CN3CCSCC3)n2)c1`, for which the “hERG current change (%, negative = inhibition) at 1uM” value worked out at 17.3%.
With `Cc1ccc(S(=O)(=O)N2CCOC23CCN(C(=O)C(=O)NCCC(C)C)CC3)cc1`, the “hERG current change (%, negative = inhibition) at 1uM” value was found to be 4.48%.
Take `CCc1ccc(N(CC(=O)Nc2ccccc2C(=O)N2CCOCC2)S(C)(=O)=O)cc1`: the “hERG current change (%, negative = inhibition) at 1uM” value was 8.28%.
Take `COc1ccc(/C=N/NC(=O)c2ccncc2)cc1CN1CCN(c2ccc(F)cc2)CC1`: the “hERG current change (%, negative = inhibition) at 1uM” value is given as -54.2%.
For `CCCN1CCC(=O)N([C@H](COc2ccccc2)CC(C)C)CC1` the value was -48.1%.
Consider `O=C(COc1ccccc1)Nc1c(C(=O)N2CCC(N3CCCCC3)CC2)oc2ccccc12`, for which the “hERG current change (%, negative = inhibition) at 1uM” value is recorded as -9.1%.
Turning to `COc1cccc(OCC(O)CN2CCC(Cc3ccccc3)CC2)c1.Cl` (stereo not drawn), the “hERG current change (%, negative = inhibition) at 1uM” value is reported as -55.6%.
For the compound `Cc1ccc(C(C(=O)NC2CCCC2)N(Cc2ccccc2)C(=O)c2csnn2)o1` (stereo not drawn), the “hERG current change (%, negative = inhibition) at 1uM” value amounted to 12.4%.
For `COc1ccccc1N1CCN(C(=O)CCN2C(=O)c3cccc4cccc(c34)C2=O)CC1` the value was 9.15%; for `CN1C[C@@H]2C[C@@H](c3cccn3-c3nccs3)N3CCC[C@@]23C1=O`, 1.26%.
Take `CCCCN(C(=O)c1ccc(Cl)cc1)C1CC2CCC(C1)N2C.Cl` (stereo not drawn): the “hERG current change (%, negative = inhibition) at 1uM” value is -15.6%.
For `CN(C)CCCn1c(SCC(=O)Nc2nc(-c3cccc(Br)c3)cs2)nc2ccccc2c1=O`, the “hERG current change (%, negative = inhibition) at 1uM” value turned out to be -3.37%.
Take `CC(C)[C@H](NC(=O)N1CC(=O)Nc2ccccc21)C(=O)Nc1nccs1`: the “hERG current change (%, negative = inhibition) at 1uM” value is 24.4%.
With `CCCCNc1nc2ccccc2n1CC(=O)N1CCc2ccccc2C1`, the “hERG current change (%, negative = inhibition) at 1uM” value amounted to -6.59%.
For `CC(C)C[C@H](NC(=O)c1nc[nH]c1C(=O)N[C@@H](CC(C)C)C(=O)OCc1ccccc1)C(=O)OCc1ccccc1` the value was 9.56%; for `O=C(c1ccc(-c2ccc([N+](=O)[O-])cc2)o1)N1CCCCC1`, -10.5%; for `COc1ccc(NC(=O)N2CCN(c3ccc([N+](=O)[O-])cc3)CC2)cc1`, -14.2%.
For `CCC(C)N(CCNC(=O)CC1Oc2ccc(C)cc2NC1=O)C1CCCCC1` (stereo not drawn) the value was -58.1%; for `CCOc1cc2[nH]c(=S)n(Cc3ccc(C)o3)c(=O)c2cc1OCC`, -3.56%.
Then `COC(=O)c1cc2ccsc2n1Cc1ccccc1F`, with -2.01%.
On to `CCN(CC)CCNS(=O)(=O)c1ccc2[nH]cc(C(=O)O)c(=O)c2c1`, for which the “hERG current change (%, negative = inhibition) at 1uM” value was found to be 10.9%.
As to `O=C1OC(NC(=O)c2ccccc2)C(n2cc(CO)nn2)=C1Cl` (stereo not drawn), the “hERG current change (%, negative = inhibition) at 1uM” value worked out at -3.22%.
As for `COc1ccc(N2CCN(CCCNC(=O)c3cc4sccc4n3C)CC2)cc1`, the “hERG current change (%, negative = inhibition) at 1uM” value is -77.7%.
Then `Cc1ccc(CN2CCCC(C(=O)c3ccc4c(c3)OCO4)C2)cc1C` (stereo not drawn), with -27.1%; and `Cc1ccc(OCCN2CCCC2)cc1.O=C(O)C(=O)O`, with 7.22%.
